In PubChem BioAssay (EPA / NIEHS) one finds outcome and AC50 data, which are given here for 17 compounds.

Test [1] in a line: CCTE_Deisenroth_AIME_384WELL_CTox_Inactive: Cytotoxicity Assessment (CTOX) in CCTE's 384-well Estrogen Receptor Transactivation Assay without AIME metabolic competence (metabolism negative), Deisenroth Lab (AID 2284039; active means hit-call score of the fitted dose curve at least 0.9, where 1 is the maximum;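 further: cell viability via live-cell protease substrate cleaved to fluorescent probe; cells exposed 24 h to medium preincubated 2 h with alginate-water beads without S9; loss of fluorescence signal means loss of viability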). A digest of the protocol:
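Fluorescent protease-substrate viability readout after 24 h exposure of VM7Luc4E2 cells to conditioned medium. Chemicals (0.002–200 uM) first sat 2 h over alginate-water beads, no S9. Data fitted bidirectionally, loss of signal meaning viability loss.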

Test [2] concerns the target Estrogen receptor (Homo sapiens) (UniProt P03372). The experiment in a line: CCTE_Deisenroth_AIME_384WELL_LUC_Shift: CCTE's 384-well Estrogen Receptor Transactivation Assay with AIME metabolic competence data shift (ERTA luciferase; difference in metabolism positive and negative), Deisenroth Lab (AID 2284041).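 Further: shift is response with S9 minus without S9 so positive means metabolism raised ER signal.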 A digest of the protocol:
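Here, parent compounds undergo 2 h phase I metabolism by PB/BNF-induced rat S9 before 24 h transactivation in VM7Luc4E2 cells; the curve models S9-positive minus S9-negative response over a 10-point series.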

Test [3] is described as follows: CCTE_Shafer_MEA_dev_active_electrodes_number: CCTE's Neural Network Formation Assay for Number of Active Electrodes, Shafer Lab (AID 2284040; active means hit-call score of the fitted dose curve at least 0.9, where 1 is the maximum;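 on AC50: potency for loss of active electrodes versus DMSO so lower counts are hits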). Summed up: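 Primary rat cortical neurons on 16-electrode MEA wells, exposed from day 0 through day 12 with compound renewed at DIV 5 and 9 feeds. Active electrodes (mean firing ≥5 spikes/min) counted at DIV 5, 7, 9, 12; trapezoidal AUC across days, loss-of-signal versus DMSO.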

The nature of test [4]: CCTE_Shafer_MEA_dev_burst_rate: CCTE's Neural Network Formation Assay for Burst Rate, Shafer Lab (AID 2284042).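 On AC50: potency for loss of burst rate below DMSO control.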 A digest of the protocol:
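Exposure ran continuously over 12 days of network development in rat cortical cultures, with compound refreshed during full media changes on DIV 5 and 9. Single-electrode bursts per recording time, well-mean over active electrodes, trapezoidal AUC across days 5–12, fitted downward relative to DMSO.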

The nature of test [5]: CCTE_Shafer_MEA_dev_bursting_electrodes_number: CCTE's Neural Network Formation Assay for Number of Bursting Electrodes, Shafer Lab (AID 2284043; active means hit-call score of the fitted dose curve at least 0.9, where 1 is the maximum;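 on AC50: potency is for loss of bursting electrodes relative to DMSO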). A digest of the protocol: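 Primary rat cortical neurons were cultured on PEI-coated 48-well MEA plates (16 electrodes/well) and exposed from plating through day 12, with compound renewed at feeds on DIV 5 and 9. Electrodes bursting ≥1 per 2 min were counted on DIV 5, 7, 9, 12; trapezoidal AUC taken.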

Test [6] in a line: CCTE_Shafer_MEA_dev_interburst_interval_mean: CCTE's Neural Network Formation Assay for Mean Interburst Interval, Shafer Lab (AID 2284046).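 Further: curve fitted for decrease in interburst interval relative to DMSO.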 A digest of the protocol: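 Primary rat cortical neurons on PEI-coated 48-well MEA plates (laminin added with cells at plating) (16 electrodes/well), exposed from plating day 0 with renewal at DIV 5 and 9. Mean inter-burst interval averaged over bursting electrodes, AUC across days 5, 7, 9, 12; DMSO baseline.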

The nature of test [7]: CCTE_Shafer_MEA_dev_inter_network_spike_interval_mean: CCTE's Neural Network Formation Assay for Mean Inter-network Spike Interval, Shafer Lab (AID 2284047). A digest of the protocol:
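Mean time between consecutive network-spike peaks, recorded extracellularly (adaptive spike detection) on DIV 5, 7, 9 and 12, summarized as trapezoidal AUC. Rat cortical cultures on MEAs dosed continuously days 0–12, re-dosed at feeds; loss-of-signal fit relative to DMSO.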

The nature of test [8]: CCTE_Shafer_MEA_dev_network_spike_number: CCTE's Neural Network Formation Assay for Number of Network Spikes, Shafer Lab (AID 2284048).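 Further: synchronized bursts across electrodes counted on days 5 7 9 12 and integrated as AUC.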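 On AC50: fit as a loss of signal meaning fewer network spikes than DMSO.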 Summed up: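 Primary rat cortical neurons were seeded at 1.5 x 10^5 cells/well on PEI-coated 16-electrode MEA wells with laminin, exposed from plating day 0, compound renewed at DIV 5 and 9. Network spikes were recorded on days 5, 7, 9, 12 and summarized as trapezoidal AUC versus DMSO.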

Test [9] in a line: CCTE_Shafer_MEA_dev_network_spike_peak: CCTE's Neural Network Formation Assay for Mean Number of Electrodes in Network Spike, Shafer Lab (AID 2284049).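 On AC50: fitted for loss of signal meaning fewer electrodes in network spikes than DMSO.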 Summed up:
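Continuous 12-day exposure of rat cortical cultures, starting at plating, on MEA plates. Endpoint: electrodes participating in network-spike peaks, AUC across DIV 5–12, DMSO as negative control.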

The nature of test [10]: CCTE_Shafer_MEA_dev_spike_duration_mean: CCTE's Neural Network Formation Assay for Mean Spike Duration, Shafer Lab (AID 2284051).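 Further: mean network spike duration pooled as area under curve over DIV 5 to 12 recordings.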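 On AC50: potency for a decrease in mean network spike duration versus DMSO.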 Summed up:
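Spontaneous activity was recorded on days 5, 7, 9 and 12 from rat cortical cultures grown on microelectrode arrays and dosed continuously from day 0, with media and compound renewed after the DIV 5 and 9 recordings. Network-spike duration was collapsed by area under the curve.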

Test [11] is described as follows: CCTE_Shafer_MEA_dev_per_network_spike_spike_number_mean: CCTE's Neural Network Formation Assay for Mean Number of Spikes in a Network Spike, Shafer Lab (AID 2284053).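 On AC50: fitted as decrease in spikes per network spike relative to DMSO.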 A digest of the protocol:
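Mean spike count within each network spike, taken in a 0.05 s window at its peak, was recorded on days 5, 7, 9 and 12 and integrated as trapezoidal area under the curve. Rat cortical cultures on MEA plates received continuous compound from day 0, refreshed at medium changes on DIV 5 and 9.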

The nature of test [12]: CCTE_Shafer_MEA_dev_per_network_spike_spike_percent: CCTE's Neural Network Formation Assay for Percent of Spikes in a Network Spike, Shafer Lab (AID 2284054). Summed up: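 Primary rat cortical neurons on 16-electrode MEA wells (PEI-coated, laminin at plating), exposed from day 0 with renewal at DIV 5 and 9; spikes within 0.05 s of network-spike peaks over total spikes, AUC across days 5, 7, 9, 12.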

Test [13] can be described thus: CCTE_Shafer_MEA_acute_AB: CCTE's Alamar Blue Assay for Cytotoxicity in the Neural Acute Assay, Shafer Lab (AID 2284069; active means hit-call score of the fitted dose curve at least 0.9, where 1 is the maximum;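 further: active compounds lower the viability signal compared with DMSO wells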). Summed up:
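Resazurin reduction (CellTiter Blue, 1:6 in fresh medium) read at ex 544/em 590 nm marks viability loss relative to DMSO. Cells: primary rat cortical neuron networks on microelectrode arrays, treated after baseline recording at 13 or 15 days in vitro.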

A short description of test [14]: CCTE_Shafer_MEA_dev_AB: CCTE's Alamar Blue Assay for Cytotoxicity in the Neural Network Formation Assay, Shafer Lab (AID 2284083; active means hit-call score of the fitted dose curve at least 0.9, where 1 is the maximum;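 further: resazurin reduction fluorescence as viability of cultured neurons; twelve days of exposure from plating with re-dosing on DIV 5 and 9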). A digest of the protocol: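 Resazurin fluorescence, relative to DMSO, gauges viability after twelve days of exposure that began at plating of rat cortical neurons (1.5 x 10^5 cells/well, 48-well MEA); treatment renewed with full medium exchange on DIV 5 and 9.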
On the technique in general: The colour change of resazurin is a common sign of viable cells or microbes.

Test [15] in a line: CCTE_Shafer_MEA_acute_LDH: CCTE's Lactate Dehydrogenase Assay for Cytotoxicity in the Neural Acute Assay, Shafer Lab (AID 2284086; active means hit-call score of the fitted dose curve at least 0.9, where 1 is the maximum;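 further: active means LDH release rises above DMSO vehicle level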). Summed up:
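Rat cortical neurons cultured on microelectrode arrays; baseline 40-min recording, compound added, second 40-min recording; medium then sampled for released LDH (colorimetric kit, 490 nm). DMSO = negative control.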

The nature of test [16]: CCTE_Shafer_MEA_dev_mutual_information_norm: CCTE's Neural Network Formation Assay for Mutual Information Normalization, Shafer Lab (AID 2284091).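 On AC50: mutual information between electrodes summarised as area under curve across four recording days; potency is for a decrease in mutual information relative to DMSO.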 Summed up: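 Rat cortical cultures, 48-well MEA, continuous exposure DIV 0–12 with full media/compound change DIV 5 and 9. Readout: inter-electrode mutual information, AxIS adaptive spike detection; AUC across DIV 5/7/9/12 recordings; DMSO baseline, negative fitting direction.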

“And” between values parts separate entries of the source, which are not always exact repeats. Equal entries are not always repeated. Inconclusive results are not listed. Some compounds were tested as several samples or in several runs, with calls that do not always agree. The source made the active and inactive calls. How the source made its calls, unless noted: active means hit-call score of the fitted dose curve at least 0.9, where 1 is the maximum; inactive means score below 0.9.

Estrogen receptor (Homo sapiens), sequence (P03372 whole entry, looked up): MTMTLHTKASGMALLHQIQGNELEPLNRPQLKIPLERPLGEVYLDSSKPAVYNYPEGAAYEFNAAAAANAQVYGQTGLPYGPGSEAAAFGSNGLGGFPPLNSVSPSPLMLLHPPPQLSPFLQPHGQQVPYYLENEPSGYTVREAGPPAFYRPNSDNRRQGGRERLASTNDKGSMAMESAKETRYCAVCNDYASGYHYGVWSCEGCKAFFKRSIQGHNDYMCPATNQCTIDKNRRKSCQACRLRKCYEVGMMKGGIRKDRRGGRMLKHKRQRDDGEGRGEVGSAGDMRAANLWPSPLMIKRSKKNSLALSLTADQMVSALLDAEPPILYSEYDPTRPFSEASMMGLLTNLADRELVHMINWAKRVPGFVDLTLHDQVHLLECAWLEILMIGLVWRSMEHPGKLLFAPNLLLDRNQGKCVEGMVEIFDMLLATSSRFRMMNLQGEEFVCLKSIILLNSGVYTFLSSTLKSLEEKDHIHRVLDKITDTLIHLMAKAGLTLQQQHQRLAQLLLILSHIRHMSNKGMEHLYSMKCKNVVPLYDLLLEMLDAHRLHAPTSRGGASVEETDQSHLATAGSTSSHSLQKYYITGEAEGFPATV

For `COCC(C)N(C(=O)CCl)c1c(C)csc1C` (configuration not stated), the call in test [1] and in [2] was inactive.

The term AC50 denotes the midpoint of the concentration-response curve, whichever way the signal moves. As for `CC1(C)C(C=C(Cl)Cl)C1C(=O)OC(C#N)c1cccc(Oc2ccccc2)c1` (configuration not stated), the AC50 is 2.33 µM (active) in [1]; 9 µM (active) in test [3]; 3.77 µM (active) in test [4]; 6.24 µM (active) in test [5]; 3.49 µM (active) in [6]; 2.98 µM (active) in [8]. Besides, the AC50 is 11.4 µM (active) in test [9]; 6.93 µM (active) in test [10]; 6.97 µM (active) in [11]; 8.41 µM (active) in [12]; 1.43 µM (active) in [16]. Besides, the call in test [3], in [2], in test [4], in test [5], in test [6] and in test [7] was inactive. Besides, the result in test [8], in [9], in test [10], in test [11], in [12] and in test [13] was inactive. For the same compound, the result in test [14], in test [15] and in test [16] was inactive.

As for `CS(=O)(=O)c1cc(C(F)(F)F)ccc1C(=O)c1cnoc1C1CC1`, the compound was called inactive in [1], in test [3], in test [2], in [4], in test [5] and in test [6]. The compound was classed as inactive in test [7], in [8], in test [9], in test [10], in test [11] and in [12]. In [16], the call was inactive.

With `CCCCC(O)(Cn1cncn1)c1ccc(Cl)cc1Cl` (configuration not stated), the AC50 in test [1] is 100 µM (active). Moreover, the result in test [2] and in [15] was inactive.

On to `CC(C)N1C(=O)N(c2ccccc2)CSC1=NC(C)(C)C`, for which the result in test [1], in test [2], in test [13] and in test [15] was inactive.

Consider `C=C(C)CN(CC)c1c([N+](=O)[O-])cc(C(F)(F)F)cc1[N+](=O)[O-]`, for which the outcome in [1], in test [2], in test [7] and in test [13] was inactive. Also, the half-maximal activity concentration (AC50) was 16.9 µM (active) in test [3]; 13.3 µM (active) in test [4]; 16.4 µM (active) in test [5]; 22.2 µM (active) in test [6]; 23.2 µM (active) in [8]; 18.1 µM (active) in test [9]. Further, the AC50 was 13.2 µM (active) in test [10]; 14.1 µM (active) in test [11]; 23.2 µM (active) in test [12]; 15.6 µM (active) in test [14]; 12.8 µM (active) in [16].

`COc1cc(OC)nc(NC(=O)NS(=O)(=O)c2ncccc2OCC(F)(F)F)n1`: the outcome in test [1] and in [2] was inactive.

Turning to `COCc1cnc(C2=NC(C)(C(C)C)C(=O)N2)c(C(=O)O)c1` (configuration not stated), the compound was classed as inactive in test [1] and in test [2].

On to `CN=C=S`, for which the compound was classed as inactive in test [1] and in test [2].

In the case of `COc1ccc(-c2ccccc2)cc1NNC(=O)OC(C)C`, in test [1], the AC50 is 77.9 µM (active). The outcome in [2] was inactive.

`O=C1C2CC=CCC2C(=O)N1SC(Cl)(Cl)Cl` (configuration not stated): the AC50 in test [3] is 9.85 µM (active); in test [5], 9.85 µM (active) and 1.97 µM (active); in test [6], 9.95 µM (active); in [9] it was 9.85 µM (active) and 16.2 µM (active); in test [10], 9.85 µM (active); in [11], 9.85 µM (active). For the same compound, the AC50 in test [12] is 15.6 µM (active); in test [14] it was 16.1 µM (active) and 14.7 µM (active). Besides, the call in test [3], in [4], in test [6], in [7], in [8] and in test [10] was inactive. The compound was classed as inactive in [11], in test [12] and in test [16].

Consider `O=c1n(Cl)c(=O)n(Cl)c(=O)n1Cl`, for which the outcome in test [1] and in test [2] was inactive.

`CC(C)(C)C(=O)C(Oc1ccc(Cl)cc1)n1cncn1` (configuration not stated): the AC50 in [3] is 38.7 µM (active); in test [5], 39.6 µM (active); in test [9], 38.7 µM (active); in test [10] it was 40.2 µM (active); in [11], 35.5 µM (active); in test [12], 45.9 µM (active). The AC50 in test [14] was 38.6 µM (active). In addition, the result in test [4], in test [6], in [7], in test [8] and in [16] was inactive.

As for `CC(C)N1C(=O)c2ccccc2NS1(=O)=O`, the result in test [2] and in test [15] was inactive.

Regarding `CC1(C)CON(Cc2ccccc2Cl)C1=O`, the AC50 in [2] was 37.7 µM (active).

In the case of `CCOc1nc(C(Cl)(Cl)Cl)ns1`, the result in test [2] was inactive.

Consider `COCC(=O)N(c1c(C)cccc1C)C(C)C(=O)OC` (configuration not stated), for which the result in test [15] was inactive.
